Assay results taken from PubChem BioAssay (EPA / NIEHS).
Inconclusive results are not listed. Active and inactive are the calls of the source. Rule for the calls, unless noted: active = hit-call score of the fitted dose curve at least 0.9, where 1 is the maximum; inconclusive = response in the unintended direction; inactive = score below 0.9.

How the values were obtained:
[1] = read-out: Intercellular Adhesion Molecule 1 (ICAM1), ICAM1 (gene 3383); experiment: BSK_3C_ICAM1: BioMAP Diversity Plus: 3C Assay for Intercellular Adhesion Molecule 1 (ICAM1) Biomarker Activity (AID 2283003; active = hit-call score of the fitted dose curve at least 0.9, where 1 is the maximum; inactive = score below 0.9); conditions: primary human endothelial cells (HUVEC); actives raise or lower the signal
How it was run: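 Using DMSO as baseline, bidirectional curve fitting was applied to ICAM-1 ELISA signals from HUVEC in the 3C system, measured 24 h after compound addition.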

[2] = BSK_3C_Proliferation: Cell Proliferation Assessment in the BioMAP Diversity Plus: 3C Assay (AID 2283006; active = hit-call score of the fitted dose curve at least 0.9, where 1 is the maximum; inactive = score below 0.9); conditions: primary human endothelial cells (HUVEC)
How it was run: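 Measured here: sulforhodamine B (0.1%) staining of TCA-fixed sub-confluent umbilical vein endothelial cultures 48 h post-dosing, absorbance 560 nm. DMSO served as negative control and baseline; both signal gain and loss were modelled.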

[3] = target: human Retinoic Acid Receptor gamma (RARg), RARG (gene 5916) (UniProt P13631); experiment: ATG_RARg_TRANS: Attagene TRANS-FACTORIAL HepG2 Assay for human Retinoic Acid Receptor gamma (RARg) (AID 2283009)
How it was run: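 Gain-of-signal relative to DMSO is reported from fluorescent capillary electrophoresis of RT-PCR reporter products. These came from HepG2 cells expressing transfected RARg-GAL4 chimeras with UAS reporters, harvested 24 h after dosing.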

[4] = target: human Retinoid X Receptor beta (RXRb), RXRB (gene 6257) (UniProt P28702); experiment: ATG_RXRb_TRANS: Attagene TRANS-FACTORIAL HepG2 Assay for human Retinoid X Receptor beta (RXRb) (AID 2283013)
How it was run: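 After a 24 h incubation with test chemical, transfected HepG2 cells carrying NR-Gal4 fusions and GAL4-UAS reporter transcription units yield RNA whose reporter cDNA is FAM-labelled, HpaI-cut and sized by capillary electrophoresis; increases over DMSO are scored.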

[5] = read-out: Interleukin-1 alpha (IL1a), IL1A (gene 3552); experiment: BSK_BE3C_IL1a: BioMAP Diversity Plus: BE3C Assay for Interleukin-1 alpha (IL1a) Biomarker Activity (AID 2283016; active = hit-call score of the fitted dose curve at least 0.9, where 1 is the maximum; inactive = score below 0.9); conditions: primary human bronchial epithelial cells; actives raise or lower the signal
How it was run: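 Measured in human lung primary bronchial epithelial cells: IL-1a by ELISA at 24 h after dosing, with bidirectional fitting against DMSO.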

[6] = read-out: Monocyte Chemoattractant Protein-1 (MCP1), CCL2 (gene 6347); experiment: BSK_3C_MCP1: BioMAP Diversity Plus: 3C Assay for Monocyte Chemoattractant Protein-1 (MCP1) Biomarker Activity (AID 2283017; active = hit-call score of the fitted dose curve at least 0.9, where 1 is the maximum; inactive = score below 0.9); conditions: primary human endothelial cells (HUVEC); actives raise or lower the signal
How it was run: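 ELISA read-out of MCP-1 from human umbilical vein endothelial cell cultures harvested 24 h post-dosing. Gain or loss of signal was fitted relative to DMSO.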

[7] = read-out: Monocyte Chemoattractant Protein-1 (MCP1), CCL2 (gene 6347); experiment: BSK_4H_MCP1: BioMAP Diversity Plus: 4H Assay for Monocyte Chemoattractant Protein-1 (MCP1) Biomarker Activity (AID 2283018; active = hit-call score of the fitted dose curve at least 0.9, where 1 is the maximum; inactive = score below 0.9); conditions: primary human endothelial cells (HUVEC); actives raise or lower the signal
How it was run: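 Primary human umbilical vein endothelium is exposed to chemical for 24 h before MCP-1 is assayed by ELISA. Concentration-response fitted bidirectionally relative to DMSO.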

[8] = read-out: Human Leukocyte Antigen - DR isotype (HLADR), HLA-DRA (gene 3122); experiment: BSK_3C_HLADR: BioMAP Diversity Plus: 3C Assay for Human Leukocyte Antigen - DR isotype (HLADR) Biomarker Activity (AID 2283019; active = hit-call score of the fitted dose curve at least 0.9, where 1 is the maximum; inactive = score below 0.9;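 note: ELISA of cell-surface HLA-DR on HUVEC 24 h after dosing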); conditions: primary human endothelial cells (HUVEC); actives raise or lower the signal
How it was run: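 ELISA readout of surface HLA-DR on human umbilical vein endothelium, taken 24 h after chemical treatment. Gain- and loss-of-signal were both fitted relative to DMSO.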

[9] = read-out: Interleukin-8 (IL8), CXCL8 (gene 3576); experiment: BSK_3C_IL8: BioMAP Diversity Plus: 3C Assay for Interleukin-8 (IL8) Biomarker Activity (AID 2283020; active = hit-call score of the fitted dose curve at least 0.9, where 1 is the maximum; inactive = score below 0.9); conditions: primary human endothelial cells (HUVEC); actives raise or lower the signal
How it was run: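 Using DMSO-treated wells as the baseline, bidirectional curve fitting was applied to ELISA-measured IL-8 from human umbilical vein endothelial cultures sampled 24 h after compound addition.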

[10] = target: human Vitamin D Receptor (VDR), VDR (gene 7421) (UniProt P11473); experiment: ATG_VDR_TRANS: Attagene TRANS-FACTORIAL HepG2 Assay for human Vitamin D Receptor (VDR) (AID 2283022)
How it was run: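 Steps: transfect HepG2 with GAL4-UAS-driven reporter constructs; dose compounds 24 h; isolate RNA, reverse-transcribe, PCR-amplify with 6-FAM-labelled primer extension and HpaI digestion; quantify fragments by capillary electrophoresis relative to DMSO.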

[11] = target: human Retinoic Acid Receptor beta (RARb), RARB (gene 5915) (UniProt P10826); experiment: ATG_RARb_TRANS: Attagene TRANS-FACTORIAL HepG2 Assay for human Retinoic Acid Receptor beta (AID 2283004)
How it was run: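 Transient transfection of HepG2 with multiple reporter units → chemical dosing, 24 h → total RNA isolation → RT with oligo(dT) → reporter-specific PCR, 6-FAM primer extension, HpaI digest → capillary electrophoresis. Positive direction vs DMSO control.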

[12] = target: Retinoic acid receptor alpha (Homo sapiens) (UniProt P10276); experiment: ATG_RARa_TRANS: Attagene TRANS-FACTORIAL HepG2 Assay for human Retinoic Acid Receptor alpha (RARa) (AID 2283005)
How it was run: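 Reporter transcripts, measured by RT-PCR with fluorescent labeling and capillary electrophoresis after 24 h dosing, reflect activity of an exogenous human RARa–GAL4 fusion in transiently transfected HepG2. Fitted for increase relative to DMSO.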

[13] = target: Nuclear receptor subfamily 1 group I member 2 (Homo sapiens) (UniProt O75469); experiment: ATG_PXR_TRANS: Attagene TRANS-FACTORIAL HepG2 Assay for human Pregnane X Receptor (PXR) (AID 2283008)
How it was run: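 Multiplexed TRANS reporter panel in HepG2; this component tracks PXR-Gal4-driven reporter mRNA after 24 h dosing, measured by RT-PCR with capillary electrophoresis fluorescence, fitted against DMSO.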

[14] = target: Retinoic acid receptor RXR-alpha (Homo sapiens) (UniProt P19793); experiment: ATG_RXRa_TRANS: Attagene TRANS-FACTORIAL HepG2 Assay for human Retinoid X Receptor alpha (RXRa) (AID 2283012)
How it was run: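 Chimeric NR-GAL4 trans-activation in HepG2, 24 h treatment; reporter transcripts quantified by fluorescence on capillary electrophoresis, analysed for upward change from DMSO.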

[15] = target: human Thyroid Receptor alpha (THRa1), THRA (gene 7067) (UniProt P10827); experiment: ATG_THRa1_TRANS: Attagene TRANS-FACTORIAL HepG2 Assay for human Thyroid Receptor alpha (THRa1) (AID 2283014)
How it was run: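 Reporter transcript induction, read by capillary electrophoresis of 6-FAM-labelled RT-PCR products, reflects activity of a transfected THRa1-Gal4 fusion in HepG2 liver cells. Cells were dosed for 24 h; activity was fitted in the positive direction against DMSO.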

[16] = target: Peroxisome proliferator-activated receptor gamma (Homo sapiens) (UniProt P37231); experiment: ATG_PPARg_TRANS: Attagene TRANS-FACTORIAL HepG2 Assay for human Peroxisome Proliferator-activated Receptor-gamma (PPARg) (AID 2283007)
How it was run: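 Gain-of-signal endpoint relative to DMSO, derived from reporter mRNA levels quantified by RT-PCR and capillary electrophoresis. Cells were HepG2 transiently expressing a chimeric NR-Gal4 construct with GAL4-UAS reporters, exposed to chemicals for 24 h.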

[17] = target: human RAR-related Orphan Receptor beta (RORb), RORB (gene 6096) (UniProt Q92753); experiment: ATG_RORb_TRANS: Attagene TRANS-FACTORIAL HepG2 Assay for human RAR-related Orphan Receptor beta (RORb) (AID 2283010)
How it was run: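 Multiplexed transcription-factor reporter assay: HepG2 cells transiently carrying NR-Gal4/GAL4-UAS constructs, 24 h treatment, mRNA quantified by RT-PCR plus capillary electrophoresis fluorescence; activity scored as induction over DMSO.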

[18] = target: human RAR-related Orphan Receptor gamma (RORg), RORC (gene 6097) (UniProt P51449); experiment: ATG_RORg_TRANS: Attagene TRANS-FACTORIAL HepG2 Assay for human RAR-related Orphan Receptor gamma (RORg) (AID 2283011)
How it was run: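 First, HepG2 liver cells were transfected with GAL4-UAS-driven reporter constructs and the RORg-Gal4 fusion. Next, they were treated with chemical for 24 h. Finally, reporter mRNA was quantified by RT-PCR and capillary electrophoresis, with upward activity fitted against DMSO.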

Measured: AC50

human Retinoic Acid Receptor gamma (RARg), RARG (gene 5916), sequence (P13631 whole entry, looked up, the tested form may be a part): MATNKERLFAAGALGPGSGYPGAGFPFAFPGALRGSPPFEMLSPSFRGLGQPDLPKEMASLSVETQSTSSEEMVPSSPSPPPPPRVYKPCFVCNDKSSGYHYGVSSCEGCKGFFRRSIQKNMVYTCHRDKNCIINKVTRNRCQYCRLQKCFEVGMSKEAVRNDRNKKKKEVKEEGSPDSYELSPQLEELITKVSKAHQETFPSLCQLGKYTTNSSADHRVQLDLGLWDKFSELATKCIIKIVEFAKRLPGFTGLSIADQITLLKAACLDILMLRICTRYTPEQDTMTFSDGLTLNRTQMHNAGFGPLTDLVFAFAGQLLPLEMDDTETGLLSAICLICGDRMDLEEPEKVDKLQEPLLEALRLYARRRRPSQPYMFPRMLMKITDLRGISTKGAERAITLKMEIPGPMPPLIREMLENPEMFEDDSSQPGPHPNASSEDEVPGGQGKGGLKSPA
Peroxisome proliferator-activated receptor gamma (Homo sapiens), sequence (P37231 whole entry, looked up, the tested form may be a part): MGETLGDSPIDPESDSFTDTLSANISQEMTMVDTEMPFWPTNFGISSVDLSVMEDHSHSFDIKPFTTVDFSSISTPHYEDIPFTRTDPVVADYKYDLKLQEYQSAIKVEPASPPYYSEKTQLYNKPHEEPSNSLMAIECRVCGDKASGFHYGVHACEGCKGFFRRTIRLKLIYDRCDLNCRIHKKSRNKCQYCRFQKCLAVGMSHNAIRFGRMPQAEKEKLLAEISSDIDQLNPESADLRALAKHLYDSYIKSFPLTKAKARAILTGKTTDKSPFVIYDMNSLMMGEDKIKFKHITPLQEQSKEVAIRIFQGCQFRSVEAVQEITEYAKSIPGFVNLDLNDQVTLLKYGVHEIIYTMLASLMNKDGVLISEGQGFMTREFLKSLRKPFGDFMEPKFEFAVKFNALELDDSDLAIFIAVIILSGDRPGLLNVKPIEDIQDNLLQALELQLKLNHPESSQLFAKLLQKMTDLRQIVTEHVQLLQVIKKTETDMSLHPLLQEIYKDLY
Retinoic acid receptor RXR-alpha (Homo sapiens), sequence (P19793 whole entry, looked up, the tested form may be a part): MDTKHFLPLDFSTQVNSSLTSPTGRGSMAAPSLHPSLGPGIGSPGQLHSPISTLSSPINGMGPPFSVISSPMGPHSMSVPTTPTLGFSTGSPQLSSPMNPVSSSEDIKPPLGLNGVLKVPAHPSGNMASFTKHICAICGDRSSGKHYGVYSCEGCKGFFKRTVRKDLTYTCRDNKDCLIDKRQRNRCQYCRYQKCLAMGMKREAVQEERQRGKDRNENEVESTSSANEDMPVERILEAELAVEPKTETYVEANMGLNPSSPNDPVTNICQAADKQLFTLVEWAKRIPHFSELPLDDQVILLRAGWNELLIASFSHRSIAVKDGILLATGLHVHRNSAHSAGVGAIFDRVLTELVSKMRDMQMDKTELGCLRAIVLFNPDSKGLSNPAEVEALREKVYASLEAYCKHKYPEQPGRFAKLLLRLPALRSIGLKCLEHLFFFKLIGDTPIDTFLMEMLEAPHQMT
human Thyroid Receptor alpha (THRa1), THRA (gene 7067), sequence (P10827 whole entry, looked up, the tested form may be a part): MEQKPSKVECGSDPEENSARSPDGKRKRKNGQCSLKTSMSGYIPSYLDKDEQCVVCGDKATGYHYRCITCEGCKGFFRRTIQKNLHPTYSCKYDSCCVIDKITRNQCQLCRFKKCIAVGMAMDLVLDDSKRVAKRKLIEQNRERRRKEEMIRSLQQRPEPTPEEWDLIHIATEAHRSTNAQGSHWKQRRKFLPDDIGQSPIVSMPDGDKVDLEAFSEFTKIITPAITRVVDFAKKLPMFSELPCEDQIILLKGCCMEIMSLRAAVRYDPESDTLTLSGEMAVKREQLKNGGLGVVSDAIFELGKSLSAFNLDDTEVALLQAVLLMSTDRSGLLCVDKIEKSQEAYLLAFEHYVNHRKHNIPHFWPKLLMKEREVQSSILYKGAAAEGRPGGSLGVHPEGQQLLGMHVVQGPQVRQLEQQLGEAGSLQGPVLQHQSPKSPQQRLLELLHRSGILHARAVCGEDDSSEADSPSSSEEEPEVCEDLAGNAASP
human Retinoic Acid Receptor beta (RARb), RARB (gene 5915), sequence (P10826 whole entry, looked up): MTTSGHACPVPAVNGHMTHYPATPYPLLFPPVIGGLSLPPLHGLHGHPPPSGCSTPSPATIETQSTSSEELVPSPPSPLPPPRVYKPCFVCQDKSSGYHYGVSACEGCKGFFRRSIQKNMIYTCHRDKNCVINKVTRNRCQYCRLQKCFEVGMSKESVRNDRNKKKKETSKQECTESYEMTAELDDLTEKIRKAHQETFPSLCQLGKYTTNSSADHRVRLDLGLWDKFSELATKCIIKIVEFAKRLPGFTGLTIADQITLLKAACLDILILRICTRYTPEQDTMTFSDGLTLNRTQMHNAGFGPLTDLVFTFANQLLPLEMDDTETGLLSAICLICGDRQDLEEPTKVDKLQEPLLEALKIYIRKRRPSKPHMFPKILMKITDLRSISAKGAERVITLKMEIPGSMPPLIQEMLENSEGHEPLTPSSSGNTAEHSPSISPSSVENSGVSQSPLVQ
human RAR-related Orphan Receptor gamma (RORg), RORC (gene 6097), sequence (P51449 whole entry, looked up, the tested form may be a part): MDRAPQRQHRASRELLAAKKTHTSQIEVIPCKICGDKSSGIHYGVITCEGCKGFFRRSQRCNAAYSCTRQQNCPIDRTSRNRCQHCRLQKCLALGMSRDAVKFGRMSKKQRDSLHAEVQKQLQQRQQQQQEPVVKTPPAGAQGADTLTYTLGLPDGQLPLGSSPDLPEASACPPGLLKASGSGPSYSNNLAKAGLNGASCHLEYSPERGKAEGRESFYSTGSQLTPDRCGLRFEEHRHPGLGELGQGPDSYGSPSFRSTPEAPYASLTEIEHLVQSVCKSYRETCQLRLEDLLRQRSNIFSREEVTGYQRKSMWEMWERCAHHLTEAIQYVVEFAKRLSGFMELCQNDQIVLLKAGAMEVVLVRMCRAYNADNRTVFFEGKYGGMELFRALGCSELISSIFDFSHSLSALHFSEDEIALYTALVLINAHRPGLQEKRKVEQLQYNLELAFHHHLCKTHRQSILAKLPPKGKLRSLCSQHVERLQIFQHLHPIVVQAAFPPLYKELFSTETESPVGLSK
human Retinoid X Receptor beta (RXRb), RXRB (gene 6257), sequence (P28702 whole entry, looked up, the tested form may be a part): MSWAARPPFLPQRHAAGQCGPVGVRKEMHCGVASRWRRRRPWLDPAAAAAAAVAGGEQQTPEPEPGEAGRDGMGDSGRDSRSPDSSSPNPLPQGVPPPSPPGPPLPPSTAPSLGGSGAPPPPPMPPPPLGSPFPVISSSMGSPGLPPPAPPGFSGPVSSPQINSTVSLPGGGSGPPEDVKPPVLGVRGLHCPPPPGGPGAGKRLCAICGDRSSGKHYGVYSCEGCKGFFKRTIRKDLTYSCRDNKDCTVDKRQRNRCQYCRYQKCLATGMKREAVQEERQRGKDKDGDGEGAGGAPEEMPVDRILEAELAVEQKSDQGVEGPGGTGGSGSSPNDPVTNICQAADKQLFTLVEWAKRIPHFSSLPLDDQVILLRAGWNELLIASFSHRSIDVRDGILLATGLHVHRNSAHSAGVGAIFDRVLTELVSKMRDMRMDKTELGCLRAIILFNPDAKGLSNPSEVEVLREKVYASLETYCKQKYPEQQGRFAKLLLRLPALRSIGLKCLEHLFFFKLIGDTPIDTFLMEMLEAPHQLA
human Vitamin D Receptor (VDR), VDR (gene 7421), sequence (P11473 whole entry, looked up, the tested form may be a part): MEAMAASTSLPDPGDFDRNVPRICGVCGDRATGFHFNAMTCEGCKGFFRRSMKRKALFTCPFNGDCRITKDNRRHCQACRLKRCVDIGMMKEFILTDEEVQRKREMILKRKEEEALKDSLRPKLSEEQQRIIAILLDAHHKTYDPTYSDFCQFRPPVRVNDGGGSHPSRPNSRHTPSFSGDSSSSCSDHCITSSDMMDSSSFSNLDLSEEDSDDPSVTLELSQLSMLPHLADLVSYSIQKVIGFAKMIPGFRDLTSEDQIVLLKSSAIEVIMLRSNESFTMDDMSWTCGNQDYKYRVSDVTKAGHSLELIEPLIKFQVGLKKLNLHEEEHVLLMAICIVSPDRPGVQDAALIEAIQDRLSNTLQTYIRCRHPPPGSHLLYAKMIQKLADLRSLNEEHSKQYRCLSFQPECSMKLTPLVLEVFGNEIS
Nuclear receptor subfamily 1 group I member 2 (Homo sapiens), sequence (O75469 whole entry, looked up, the tested form may be a part): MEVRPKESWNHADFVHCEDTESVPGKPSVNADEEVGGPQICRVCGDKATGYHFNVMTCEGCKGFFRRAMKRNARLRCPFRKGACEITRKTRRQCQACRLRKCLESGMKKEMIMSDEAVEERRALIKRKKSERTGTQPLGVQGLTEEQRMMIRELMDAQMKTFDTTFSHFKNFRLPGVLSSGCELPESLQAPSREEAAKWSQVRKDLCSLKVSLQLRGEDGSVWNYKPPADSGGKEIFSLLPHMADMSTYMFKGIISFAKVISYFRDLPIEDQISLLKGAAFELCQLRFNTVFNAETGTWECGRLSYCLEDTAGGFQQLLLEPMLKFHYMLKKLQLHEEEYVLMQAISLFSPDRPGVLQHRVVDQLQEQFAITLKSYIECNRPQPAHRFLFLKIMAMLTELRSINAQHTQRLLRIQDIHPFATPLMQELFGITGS
Retinoic acid receptor alpha (Homo sapiens), sequence (P10276 whole entry, looked up, the tested form may be a part): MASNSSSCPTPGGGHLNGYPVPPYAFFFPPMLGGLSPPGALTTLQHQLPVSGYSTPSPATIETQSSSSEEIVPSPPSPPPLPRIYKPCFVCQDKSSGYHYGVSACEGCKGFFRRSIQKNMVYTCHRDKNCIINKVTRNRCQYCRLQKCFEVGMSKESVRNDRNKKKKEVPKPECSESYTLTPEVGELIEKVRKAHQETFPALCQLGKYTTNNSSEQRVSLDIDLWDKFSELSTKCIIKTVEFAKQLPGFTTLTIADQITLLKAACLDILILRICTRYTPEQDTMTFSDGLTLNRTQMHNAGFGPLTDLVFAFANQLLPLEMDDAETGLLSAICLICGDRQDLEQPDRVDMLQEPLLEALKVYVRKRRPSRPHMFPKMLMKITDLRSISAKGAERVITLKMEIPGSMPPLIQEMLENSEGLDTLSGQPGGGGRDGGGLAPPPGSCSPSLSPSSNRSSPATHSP

Clc1cccc(Cl)c1Cl
inactive: [1] | [2] | [3] | [4] | [5] | [6] | [7] | [8] | [9] | [10]

CC(C)(c1ccc(O)c(-c2ccccc2)c1)c1ccc(O)c(-c2ccccc2)c1
active: [13] 1450 nM
inactive: [11] | [12] | [3] | [14] | [15]

Clc1cc(C(Cl)(Cl)Cl)cnc1Cl
inactive: [11] | [16] | [17]

O=C(CBr)c1ccc(O)cc1
inactive: [11] | [16] | [13] | [18]

O=S1OC[C@@H]2[C@H](CO1)[C@]1(Cl)C(Cl)=C(Cl)[C@@]2(Cl)C1(Cl)Cl (stereo partly drawn)
inactive: [11] | [12] | [3] | [14] | [4] | [15] | [10]
active: [13] 4500 nM

NC(=O)c1ccc(N)nc1
inactive: [11] | [12] | [3] | [17] | [18] | [14] | [15]

C=CCOC(N)=O
inactive: [11] | [12] | [16] | [3] | [18] | [15]

COC(F)(C(F)(F)C(F)(F)F)C(F)(C(F)(F)F)C(F)(F)F (stereo not drawn)
inactive: [11] | [12] | [16] | [3] | [18] | [4] | [15] | [10]

CCCCC(CC)COC(=O)Cl (stereo not drawn)
inactive: [11] | [12] | [16] | [3] | [4]

C[C@H]1C(=O)O[C@@H]2CCN3CC=C(COC(=O)[C@](C)(O)[C@]1(C)O)[C@H]23
inactive: [11] | [16]

COc1nn(C(=O)NS(=O)(=O)c2ccccc2OC(F)(F)F)c(=O)n1C
inactive: [11] | [16] | [14] | [10]

CC(c1ccccc1)(c1ccc(O)cc1)c1ccc(O)cc1
inactive: [11] | [12] | [16] | [10]

CN(C1CCCCC1)C1CCCCC1
inactive: [11] | [12] | [16] | [3] | [15]

Cc1cc(C(F)(C(F)(F)F)C(F)(F)F)ccc1NC(=O)c1cccc(I)c1C(=O)NC(C)(C)CS(C)(=O)=O
inactive: [11] | [12] | [3] | [14]
active: [13] 1130 nM
